In general, inhibition refers to the relative decrease from the control value, in per cent.

Common to all, as to assay type: functional
Experiment [1] addresses Solute carrier family 2, facilitated glucose transporter member 1 (Homo sapiens) (UniProt P11166). In words: ST_JUDE_LEISH: Cytotoxicity at 2uM final concentration against transgenic Leishmania Mexicana promastigotes LmGLUT1 that are glucose transport deficient and complemented with the human glucose transporter GLUT1. Activity is measured by DNA content using SYBR green in vitro.

Experiment [2] deals with Hexose transporter 1 (Plasmodium falciparum) (UniProt O97467). In words: ST_JUDE_LEISH: Cytotoxicity at 2uM final concentration against transgenic Leishmania Mexicana promastigotes LmPfHT that are glucose transport deficient and complemented with the Plasmodium falciparum hexose transporter. Activity is measured by DNA content using SYBR green in vitro.
Experiment [3] addresses Glucose transporter (Leishmania mexicana) (UniProt O61059). Description: ST_JUDE_LEISH: Cytotoxicity at 2uM final concentration against transgenic Leishmania Mexicana promastigotes LmGT2 that are glucose transport deficient and complemented with the L. Mexicana glucose transporter 2. Activity is measured by DNA content using SYBR green in vitro.

Chain of Solute carrier family 2, facilitated glucose transporter member 1 (Homo sapiens) (P11166 whole entry): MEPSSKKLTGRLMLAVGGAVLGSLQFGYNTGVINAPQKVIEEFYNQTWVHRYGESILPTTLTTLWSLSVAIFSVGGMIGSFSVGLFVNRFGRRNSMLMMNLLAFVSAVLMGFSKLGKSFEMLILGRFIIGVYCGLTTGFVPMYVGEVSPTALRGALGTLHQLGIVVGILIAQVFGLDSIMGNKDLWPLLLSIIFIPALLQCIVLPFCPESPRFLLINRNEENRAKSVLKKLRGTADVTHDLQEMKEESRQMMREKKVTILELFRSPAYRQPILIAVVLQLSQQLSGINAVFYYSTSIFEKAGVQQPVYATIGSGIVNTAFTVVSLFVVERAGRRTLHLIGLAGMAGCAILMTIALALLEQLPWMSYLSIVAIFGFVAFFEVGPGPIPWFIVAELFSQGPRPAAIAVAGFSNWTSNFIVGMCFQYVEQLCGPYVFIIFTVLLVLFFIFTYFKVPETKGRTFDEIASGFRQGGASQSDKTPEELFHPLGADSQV

Take `CCOC(=O)C(=O)N1c2ccc(OCC)cc2-c2c(ssc2=S)C1(C)C`: the inhibition in experiment [1] is -0.01%; in experiment [2], 0.3%; in experiment [3], 6.04%.

In the case of `Oc1cccc(Nc2ccnc3cc(-c4ccncc4)ccc23)c1`, the inhibition is 10.6% in experiment [1], 9.58% in experiment [2] and 8.68% in experiment [3].

For `CCC(C)c1cnc2nc(N)nc(N)c2c1C` (centres undefined), the inhibition came out at 1.18% in experiment [1], 1.66% in experiment [2] and 2.42% in experiment [3].

`CN(CCc1ccccn1)c1cccc2c1nc(-c1cccnc1)n2CCNCc1ccccc1`: the inhibition is 14.8% in experiment [1], 13.4% in experiment [2] and 11.3% in experiment [3].

In the case of `COc1ccc(Nc2nc(NCc3ccc(-n4ccnc4)cc3)cc(-c3ccc(OC)cc3)n2)cc1`, the inhibition was determined as 3.31% in experiment [1], 2.46% in experiment [2] and 3.46% in experiment [3].

In the case of `COc1ccc(-c2ccc(NC(=O)c3ccc(C#N)cc3)cc2)cc1CN(C)CCO`, the values for the inhibition in experiment [1], in experiment [2] and in experiment [3] were 2.76%, 0.56% and 1.59%, respectively.

As to `Cc1cc(N2CCCC2)nc(Nc2ccc(NC(=O)C3CCCC3)cc2)n1`, the inhibition is -0.76% in experiment [1], 1.16% in experiment [2] and 0.83% in experiment [3].

Consider `CC1CCC(C[C@@H](C(=O)N[C@H](C(=O)Nc2nccs2)[C@@H](C)O)[C@H](CCC(F)(F)F)N(O)C=O)CC1` (some centres undefined), for which the results for the inhibition in experiment [1], in experiment [2] and in experiment [3] were 0.36%, -2.34% and 0.78%, respectively.

Consider `CCN1CCN(c2ccc(Nc3c4ccccc4nc4ccccc34)cc2)CC1`, for which the inhibition in experiment [1] was found to be 7.35%; in experiment [2], 10.6%; in experiment [3], 2.24%.

Take `COc1cc(N(Cc2ccc(F)cc2)C(=O)c2ccc(-c3ccccc3)cc2)ccc1OCCN1CCCC1`: the inhibition is 9.7% in experiment [1], 5.41% in experiment [2] and 7.12% in experiment [3].

Turning to `Cc1cc(N(CCN2CCCCC2)CCN2CCCCC2)nc(Nc2ccc(Cl)cc2)n1`, the values for the inhibition in experiment [1], in experiment [2] and in experiment [3] were 3.2%, 1.3% and 2.83%, respectively.

With `O=C(/C=C/c1ccc(Cl)c(Cl)c1)NCCCCCN1CCC(CCCNC(=O)Nc2ccc(C(F)(F)F)cc2)CC1`, the figures for the inhibition in experiment [1], in experiment [2] and in experiment [3] were -1.43%, -2.93% and -1.92%, respectively.

Regarding `Nc1c(C(=O)NCCCCN2CCN(c3nsc4ccccc34)CC2)sc2ccccc12`, the inhibition in experiment [1] turned out to be 5.13%; in experiment [2], 4.14%; in experiment [3] it was 2.39%.

`CC(C)CC1(C(=O)OC(C)(C)C)CC(C(=O)OC(C)(C)C)C(c2cccs2)N1C(=O)c1ccc(C(C)(C)C)cc1` (centres undefined): the inhibition in experiment [1] stood at 3.89%; in experiment [2], 3.12%; in experiment [3], 2.67%.

As to `Cc1cc(C)c2nc(N3CCC(C(=O)NCCCN4CCC(N5CCCCC5)CC4)CC3)sc2c1`, the inhibition in experiment [1] amounted to 1.45%; in experiment [2], 2.91%; in experiment [3], 0.65%.

Take `CCCCNc1nc(NCCCC)c2c(C)c(Cc3ccccc3)c(NCCCC)nc2n1`: the inhibition was determined as 39.8% in experiment [1], 43.6% in experiment [2] and 12.3% in experiment [3].

As to `CC[C@H]1CN(C/C=C/c2ccc(OC)cc2)CC[C@H]1CCCc1ccnc2ccc(O)cc12`, the inhibition in experiment [1] came out at 2.15%; in experiment [2], 2%; in experiment [3] it was 1.51%.

On to `Cc1ccc(S(=O)(=O)n2nccc2-c2c(-c3ccc(Cl)cc3)noc2C)cc1`, for which the inhibition in experiment [1] turned out to be 3.44%; in experiment [2] it was 3.35%; in experiment [3], 2.23%.

On to `COc1ccc(C(=O)Nc2ccc(Cl)cc2C(=O)Nc2ccncc2)cc1`, for which the figures for the inhibition in experiment [1], in experiment [2] and in experiment [3] were 4.33%, 3.94% and -0.77%, respectively.

Turning to `Cc1ccc2cc(C3NC(=O)c4ccccc4N3)c(Cl)nc2c1` (centres undefined), the figures for the inhibition in experiment [1], in experiment [2] and in experiment [3] were 18.9%, 16.3% and 14.9%, respectively.

In the case of `COc1ccc(NC(=O)NCC2CCCN(CCCCCNC(=O)/C=C/c3ccc(Cl)c(Cl)c3)C2)c(OC)c1` (centres undefined), the values for the inhibition in experiment [1], in experiment [2] and in experiment [3] were -0.03%, 3.1% and 0.18%, respectively.

Turning to `Cc1cccc2nc(-c3ccc(-c4cccc(NC(=O)C(C)CN5CCN(C)CC5)c4)s3)[nH]c12` (centres undefined), the values for the inhibition in experiment [1], in experiment [2] and in experiment [3] were 11.7%, 10.8% and 10.3%, respectively.

As to `COc1ccc(C=NNc2cc(C)nc3ccc(OC)cc23)c(OC)c1`, the figures for the inhibition in experiment [1], in experiment [2] and in experiment [3] were 8%, 7.55% and 2.56%, respectively.

For `O=C(NCCc1ccccc1)N(Cc1ccccc1-c1cccc(CNCc2ccc3c(c2)OCO3)c1)C1CCN(Cc2ccccc2)CC1`, the inhibition was 3.72% in experiment [1], 4.3% in experiment [2] and 3.13% in experiment [3].

Turning to `O=C(Nc1ccc2c(c1)OCCO2)c1cc(-c2cccnc2)nc2ccc(Cl)cc12`, the inhibition in experiment [1] worked out at 3.75%; in experiment [2], 1.71%; in experiment [3], 0.65%.

Take `O=C(NCCc1ccccc1)N(Cc1cccc(-c2ccc(CNCCc3ccccc3)cc2)c1)C1CCN(Cc2ccccc2)CC1`: the figures for the inhibition in experiment [1], in experiment [2] and in experiment [3] were 0.95%, -0.75% and 0.12%, respectively.

In the case of `CN(C)Cc1c(O)ccc2[nH]c(-c3ccc(F)cc3F)nc12`, the inhibition in experiment [1] is 1.13%; in experiment [2], 1.4%; in experiment [3], -1.59%.

For `CN(C)CCOc1ccc(-c2cc(-c3ccc(Cl)c(O)c3)c(-c3ccncc3)[nH]2)cc1`, the inhibition is -0.18% in experiment [1], -0.32% in experiment [2] and 0.48% in experiment [3].

Take `COc1ccc(CC(=O)Nc2ccc(Nc3nc(C)cc(N(C)C)n3)cc2)cc1`: the inhibition in experiment [1] was found to be 10.3%; in experiment [2], 17.7%; in experiment [3], 1.53%.

Take `CCN(CC)CCCC(C)Nc1nc(C=Cc2ccc(Br)cc2)nc2cc(Cl)ccc12` (centres undefined): the inhibition came to 11% in experiment [1], 9.25% in experiment [2] and 10.2% in experiment [3].

On to `Cc1nnc(-c2cccc(Nc3ccnc4cc(-c5nccs5)ccc34)c2)o1`, for which the inhibition was found to be 11.2% in experiment [1], 11.8% in experiment [2] and 9.75% in experiment [3].

Regarding `CN1CCC(NCc2ccc(-c3ccc(S(=O)(=O)NCc4ccccc4)c(F)c3)cc2)CC1`, the inhibition in experiment [1] is 12.7%; in experiment [2] it was 13.2%; in experiment [3] it was 7.68%.

On to `N#CCCN1CCN(Cc2cccc(-c3ccc(-c4nc5ccccc5[nH]4)cc3)c2)CC1`, for which the inhibition came out at 2.32% in experiment [1], 3.22% in experiment [2] and 0.84% in experiment [3].

For the origin of these results see ChEMBL document CHEMBL3433997, “St. Jude Leishmania screening dataset” (2016).
